# KLK7 zymogen act: activates the human kallikrein-7 zymogen; purified proKLK7, EDANS-DABCYL substrate fluorescence; 100% is mature enzyme control, 0% vehicle; activation, % at 7 µM; hit rate 0.9% among 370,000; AID 652039;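 active means activation above the mean of all tested compounds plus 3 SD, computed per campaign excluding outliers beyond control limits, cut at about 13% in these data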
# JMJD2C inh: inhibitors of human GASC-1 (JMJD2C) demethylase; GST-JMJD2C(1-420) H3K9me3 demethylation, DELFIA europium; inhibition, % at 2.35 µM; hit rate 0.069% among 330,000; Q9H3R0; AID 2099;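 active means more than half of a compound's replicate wells show inhibition beyond 50%, single wells judged on their own value; inconclusive means some, but no more than half, of replicates pass 50% inhibition; inactive means no replicate passes 50% inhibition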;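 further: signal counts dimethyl H3K9 product captured on neutravidin plate; 0% = median of DMSO wells and 100% = 0.3 times that DMSO median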
# NR1D1 modulator: modulates human Rev-erb alpha binding to DNA; activity, % at 10 µM; Rev-erbα–FITC-DNA binding, fluorescence polarization, 90 min; AID 1259318; hit rate 0.79% among 370,000;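 active means activity above about 14%, limit read from the data; passing the limit was not always enough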;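 further: 0% = DMSO wells with 35 nM protein and 100% = DMSO wells with 750 nM protein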
# PG9 Ab binder: PG9 antibody binding by small molecule. TR-FRET gp120-PG9 antibody binding. inhibition, % at 6.7 µM. hit rate 0.43% among 360,000. AID 624416; in the data active means inhibition above about 8.5%
# PP1 counter: counter-screen for PP5 inhibitors: inhibitors of human PP1-alpha. P62136. purified PP1alpha, OMFP fluorescence. inhibition, % at 6.7 µM. hit rate 0.9% among 320,000. AID 2235;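 active means inhibition above the mean inhibition of all tested compounds plus 3 SD, computed separately for each screening campaign, cut at about 15% in these data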
# PP5 primary: blocks human protein phosphatase 5 activity; P53041; purified PP5c, OMFP substrate fluorescence; inhibition, % at 6.7 µM; hit rate 0.18% among 320,000;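 active means inhibition above the campaign's mean inhibition across all tested compounds plus 3 SD, cut at about 9.5% in these data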;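 further: 0% = DMSO only and 100% = 100 µM cantharidin control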
# * hit, by the source's call; ? = inconclusive; nt = no result shown. The list is not random: actives were taken first. Their share in the collection is about 2.8%.
SMILES,KLK7 zymogen act,JMJD2C inh,NR1D1 modulator,PG9 Ab binder,PP1 counter,PP5 primary
CC(=O)c1ccc2c(c1)C1C(Cl)C(Sc3ccccc3[N+](=O)[O-])CC1C(c1ccccc1[N+](=O)[O-])N2 (stereo unspecified),0,4,14,1,16*,2
COC(=O)C1=C(c2ccc(F)cc2OCc2ccccc2)C[C@@H]2CC[C@H]1N2C(=O)NCc1ccc(F)cc1,0,-4,-4,1,3,4
C[C@]12CC[C@H](OC3OC(O)C(O)C(O)C3O)C=C1CCC1C2CC[C@]2(C)[C@@H](c3ccc(=O)oc3)CC[C@]12O (stereo partly specified),nt,nt,-4,nt,nt,nt
Cc1ccc(N=CN(C)C=Nc2ccc(C)cc2C)c(C)c1,nt,nt,16,nt,nt,nt
COc1cc([C@H]2OC[C@H]3[C@@H]2CO[C@@H]3c2cc(OC)c(O[C@@H]3O[C@H](CO)[C@@H](O)[C@H](O)[C@H]3O)c(OC)c2)cc(OC)c1O[C@H]1O[C@@H](CO)[C@H](O)[C@@H](O)[C@@H]1O,-1,-2,-2,0,nt,nt
CNc1ccc2oc(C[C@H]3O[C@@]4(CC[C@H]3C)O[C@H]([C@H](C)C(=O)c3ccc[nH]3)[C@H](C)C[C@H]4C)nc2c1C(=O)O,3,18,-6,-1,17*,5
CCn1nc(-c2ccccc2)nc2c(=O)n(C)c(=O)nc1-2,nt,-3,nt,nt,39*,4
Cc1nc2c(=O)n(C)c(=O)nc-2n(C)n1,0,92*,-26,-2,44*,11*
O=C1NC(=O)C(Sc2ccccc2[N+](=O)[O-])C(=O)N1,0,69*,0,-1,-1,1
CC1=C2CCC3C(CC[C@]4(C)C(=O)CCC34)[C@@]2(C)CCC1=O (stereo partly specified),nt,nt,4,nt,nt,nt
COc1cccc([C@]2(O)CCCC[C@H]2CN(C)C)c1,nt,nt,-14,nt,nt,nt
CCCC/C(C)=C/[C@@H](NP(=O)(c1ccccc1)c1ccccc1)c1ccccc1,0,4,5,2,16*,8
CN1CCN(c2cccc3c2C(=O)c2ccccc2C3=O)CC1,0,-13,6,-7,nt,nt
CN1C(=O)C(Cc2ccsc2)C(=O)N(C)C1=O,0,74*,7,2,-1,-1
COCOC1CCC2C3CCC4=CC(=O)CCC4=C3C=CC12C (stereo unspecified),-11,nt,-4,0,nt,nt
COCc1cc(OC(=O)N(C)C)nc2c1c(C)nn2C,0,63*,4,2,-6,0
COC1C(O)CC(OC2CC(Oc3cc4cc5c(c(O)c4c(O)c3C)C(=O)[C@@H](OC3CC(OC4CC(OC6CC(C)(O)C(OC(C)=O)C(C)O6)C(O)C(C)O4)C(O)C(C)O3)[C@H]([C@H](OC)C(=O)C(O)[C@H](C)O)C5)OC(C)C2OC(C)=O)OC1C (stereo partly specified),nt,nt,-4,nt,nt,nt
C[C@@H]1O[C@@H](O[C@H]2C[C@@H](O)[C@]3(CO)C4C(CC[C@]3(O)C2)[C@@]2(O)CC[C@H](C3=CC(=O)OC3)[C@@]2(C)C[C@H]4O)[C@H](O)[C@H](O)[C@H]1O (stereo partly specified),nt,nt,2,nt,nt,nt
O=C(c1cc2cc(F)ccc2[nH]1)N1CCC2(CC1)OCCO2,0,?,3,-1,17*,0
O=C(c1cccs1)c1cn(Cc2ccccc2Cl)c2ccccc12,0,-1,8,-3,-2,3
COC(=O)C1=C(c2ccccc2OCc2ccccc2)C[C@@H]2CC[C@H]1N2C(=O)NCc1ccc(C(C)(C)C)cc1,0,-4,-3,-1,17*,4
Cc1ccc2nc3c(cc2c1)CC1(C(=O)N(C)C(=O)N(C)C1=O)C1CCCCN31 (stereo unspecified),2,56*,1,2,-2,5
CCN(CC)Cc1nccn1-c1ccc([N+](=O)[O-])cc1C(=O)c1ccccc1Cl,nt,nt,4,nt,nt,nt
CN1C(=O)C(Cc2ccccc2)C(=O)N(C)C1=O,0,nt,-4,-1,nt,nt

# Bioassay records deposited in PubChem BioAssay by several laboratories.
